# This is one part of a sample in which hits are shown more often than they occur.
# Pf Dd2 growth – Plasmodium falciparum Dd2 growth inhibition; P. falciparum Dd2 growth, SYBR Green, 72 h; Potency, µM (titrated, usually from 28.9 µM), for the others: at the top dose activity, negative = inhibition, usual class: inhibitors; 4.3% of 120,000 active; AID 1347417; active means well fitted inhibition curve with a large enough effect;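 further: plate controls were DMSO vehicle for no effect and reference drug for full effect; nearly all actives have a fitted effect of over 65% in size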
#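 Infected erythrocytes (Dd2, 0.3% parasitemia, 2.5% hematocrit final) are added to compound in RPMI-1640/Albumax II medium, grown 72 h at 37C in low oxygen, then lysed with saponin/Triton-X containing SYBR Green and read by fluorescence.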
# * = called active by the depositor; i = inactive; [ ] = remark or other dose. Potency means the concentration at half of the fitted maximal effect.
SMILES,Pf Dd2 growth
Cc1ccc(NC(=O)Cn2nc(-c3ccc(F)cc3)c3cnc4ccc(C)cc4c32)cc1,46%
C=Cc1ccc(Cn2c(C)c(CNCc3cccc(Br)c3)c(C(=O)O)c2C)cc1,-17%
COc1cccc(CN2C[C@@H](CO)[C@H](c3nc(C)no3)C2)c1OC,i
Cc1ccc(-c2nnc(Nc3cccc(Cl)c3)c3ccccc23)cc1S(=O)(=O)NCC1CCCO1 (stereo not given),10µM*
COc1ccccc1CC(=O)NC1CCN(c2cc(C(F)(F)F)ncn2)CC1,34%
COC(=O)[C@@H]1Cc2c([nH]c3ccccc23)[C@H]2C[C@@H](NCCc3cnc[nH]3)C[C@@H](c3cccc(Cl)c3)N21,i
O=C(CC1CCCCN(Cc2ccccc2)C1=O)N1CCN(c2ccc(F)cc2)CC1 (stereo not given),11µM*
CC(C)CCN1C(=O)CC[C@]2(C(=O)NCc3ccncc3)CCCC[C@@H]12,10%
CC(C)N1CCN(C(=O)CCC2CCN(S(=O)(=O)c3ccccc3)CC2)CC1,i
CCCC(=O)N1C[C@@H](CO)[C@H](c2nc(-c3ccncc3)no2)C1,4%
Cc1cccc(CNC(=O)CCC2CCN(S(=O)(=O)c3cccc(F)c3)CC2)c1,-21%
CNC(=O)C1(N2CCC[C@H]2C(=O)NCc2ccccc2)COC1,-13%[44.1 µM]
CCCCOc1ccc(C(=O)N2CCN(CCc3ccccn3)CC2)cc1,48%
O=C(NC1CCN(C(=O)N2CC3CC(C2)[C@H]2CCCC(=O)N2C3)CC1)c1cccs1 (stereo not given in full),-1%
O=C1NCCCCCN(C(=O)NCc2ccccc2)[C@H]2CCCC[C@@H]12,0%
CC1CCCCN1C(=O)C1COC2(CCN(C(=O)c3ccco3)CC2)N1C(=O)c1ccccc1 (stereo not given),-13%
CN(C)C[C@@H]1CN(Cc2ccncc2)C[C@H]1NC(=O)c1ccc(F)cc1,36%
Cc1ccc(CNC(=O)CSc2ccc(-c3sc(-c4ccccc4)nc3C)nn2)cc1,-4%
COc1ccccc1C1NC(=O)N(CC(=O)N2CCCC2)C2=C1C(=O)OC2 (stereo not given),16%
CCOC(=O)C1CCCN(S(=O)(=O)c2cc(Br)cc3c2N(C(=O)CC)CC3)C1 (stereo not given),3.5µM*
O=C(Nc1ccc(Oc2ccccc2)cc1)N[C@H]1CO[C@H]2[C@@H]1OC[C@@H]2n1cc(-c2ccccn2)nn1,-22%
COCCNC(=O)CCCN1C(=O)COc2ccc(C(=O)COc3c(C)ccc(C)c3C)cc21,10µM*
COc1ccc(OC2CN([S+](=O)([O-])c3cccs3)C2)cc1,-3%
CCOC(=O)C1=C(C)N=C2SC=C(CC(=O)NC(C)CC)N2C1c1cccc([N+](=O)[O-])c1 (stereo not given),i
O=C(CCc1ccccc1)N1CCC[C@H]1c1nc(-c2ccccc2)no1,16%
SMILES,Pf Dd2 growth
CC(=O)N1CCN(Cc2ccc(F)c(C(F)(F)F)c2)CC(O)C1 (stereo not given),-18%
COc1ccc(-c2cnc3[nH]cc(CC(N)=O)c3c2)cc1OC,0.63µM*
COc1ccc(-c2noc(CC3CCN(C(=O)Cc4ccsc4)CC3)n2)cc1,i
CCOc1ccccc1CN(CCc1ccc2c(c1)OCO2)Cc1cc(OC)c(OC)cc1OC,4µM*
COc1ccc(C(=O)N[C@@H]2C[C@H](Cn3cc(CN(C)C)nn3)[C@@H](O)[C@H]2O)cc1,32%[44.1 µM]
CN(C)CCCNC(=O)c1cc2c(n1C)CCN(Cc1ccc(F)cc1)C2,-20%
Cc1cn2nnc(C(=O)NCCC3=CCCCC3)c2c(=O)[nH]1,10µM*
COc1ccc(Cl)cc1NC(=O)NCCc1noc(C2CC2)n1,-19%
O=C(Nc1ccc2[nH]ccc2c1)C1=NO[C@@H]2CN(c3ccccc3)C[C@H]12,-4%[44.1 µM]
Fc1ccc(-c2cnc3n2C[C@H](CNCc2ccccc2Cl)OC3)cc1,-2%[44.1 µM]
CC(=O)N1Cc2ccccc2CC2(CCN(CC3CCNC3)CC2)C1 (stereo not given),13%
Cc1noc(-c2ccn3c(CNC(=O)c4ccccc4F)nnc3c2)n1,i
CN1CCN(C(=O)c2cc3c(s2)CCN(C(=O)c2ccc(Cl)cc2)C3)CC1,11µM*
COCCNC(=O)[C@@H]1C[C@@H](O)CN1C1CCN(C(=O)c2ccccc2OC)CC1,18%
O=C(Cc1cccn1-c1cccc(Cl)c1)NCc1cccs1,-3%
Cc1cc(C)cc(NC(=O)Cn2cc(C(=O)c3ccncc3)c(=O)c3cc(C)c(C)cc32)c1,-24%
CSc1cccc(NC(=O)Nc2ccc(-c3nnc4n3CCCC4)cc2)c1,25%
CC(=O)c1cccc(-n2c(=O)c3c4c(sc3n(Cc3ccccc3Cl)c2=O)CN(C(C)=O)CC4)c1,i
COc1cccc(CNC(=O)Cn2nc3n(c2=O)CCCCC3)c1OC,3%
CCCN1CCN(c2ncnc3sc(C(=O)Nc4ccc(OC(F)(F)F)cc4)c(C)c23)CC1,5µM*

# Screening results from PubChem.
